# Screening data (PubChem)
# A selection: hits, their analogues and other compounds. The true share with any hit is near 5.7%.
# HT1080 IDH1KD tx = toxicity to HT-1080 IDH1 knockdown cells (counter line); AID 686971; HT-1080 IDH1 knockdown viability, ATP luminescence, 48 h; Potency, µM (series often up to 46.1 µM), without a hit: top-dose activity, negative = toxicity, actives largely listed as cytotoxic; 360,000 compounds, 2% hits;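 further: 0% = DMSO wells and -100% = cell-free medium wells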
#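 % activity derives from luminescence (CellTiter-Glo), normalised to DMSO and no-cell wells. HT-1080-IDH1KD cells, 750/well, had 48 h compound exposure at 37 °C.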
# KB-V1 cytotox = KB-V1 MDR subline cytotoxicity | Potency, µM (top dose mostly 46.1 µM), most hits filed as cytotoxic | KB-V1 MDR cells viability, CellTiter-Glo, 72 h | AID 1347076 | 400,000 compounds, 3.4% hits; further: nearly all actives have a fitted effect of over 60% in size
#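 Potencies derive from concentration-effect curves fitted to normalized luminescence (CellTiter-Glo) of KB-V1 cells treated for 72 h at 37 degrees C in phenol-red-free DMEM containing 10% FBS.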
# KB-3-1 tox = KB-3-1 parental cell cytotoxicity; KB-3-1 viability, CellTiter-Glo ATP luminescence, 72 h; Potency, µM (titrated, usually from 46.1 µM), most hits filed as cytotoxic; 400,000 compounds, 1.4% hits; AID 1347075; further: nearly all actives have a fitted effect of over 60% in size
#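 KB-3-1 parental drug-naive adenocarcinoma cells in DMEM/10% FBS, incubated 72 h at 37 C with pin-transferred compounds across a concentration series. Viability by CellTiter-Glo luminescence; concentration-response curves fitted after normalization.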
# HT1080-NT tox = kills 2HG-producing HT-1080-NT fibrosarcoma cells | 360,000 compounds, 1.6% hits | Potency, µM (highest dose often 46.1 µM), inactives show top-dose activity, negative = less viability, usual class: cytotoxic | HT-1080-NT fibrosarcoma viability, CellTiter-Glo ATP luminescence, 48 h | AID 686970;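 further: NT is the 2HG producing partner of a matched IDH1 knockdown line; 0% = DMSO-treated cells and -100% = media-only wells without cells; nearly all actives have a fitted effect of over 55% in size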
#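 Compounds were tested in concentration-response format on HT-1080-NT cells for 48 hours at 37 degrees C. Cell viability came from CellTiter-Glo luminescence; curves were classified by r2, response magnitude and activity.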
# The depositor's hits bear a star; i = inactive; ? = inconclusive; · = no result given; ! = repeats disagree; [ ] = dose if it differs, or a comment. The call rests on the fitted dose curve; in most records, active means well fitted curve in the direction sought with a large enough effect; inconclusive means small, poorly fitted or top-dose-only effect, or another doubt; inactive means no such curve, though single readings can be large; an effect the other way counts as inactive or inconclusive. Unless noted, on the % scale 0 is the no-effect control and ±100 the full control effect; potency means the concentration at half of the fitted maximal effect.
SMILES,HT1080 IDH1KD tx,KB-V1 cytotox,KB-3-1 tox,HT1080-NT tox
COc1ccc(CCNC(=O)C(C(=O)c2ccccc2)n2cc(Cl)ccc2=O)cc1OC (stereo unspecified),8.2%,16.4µM*,i,8.8%
CCOC(=O)c1cc2c(=O)n3ccccc3nc2n(C(C)C)c1=NC(=O)C(C)(C)Oc1ccc(Cl)cc1,·,i,i,·
O=C(NC1CC1)c1ccc2c(c1)C1C3CCC(C3)C1C(c1ccccc1)N2 (stereo unspecified),3.7%,i,i,3.6%
COc1cc(-c2noc(-c3ccc(NC4CCCC4)c([N+](=O)[O-])c3)n2)cc(OC)c1OC,·,i,i,·
CC(C)CC(=O)NC(NC(=S)Nc1ccccc1)C(Cl)(Cl)Cl (stereo unspecified),?,?,i,-7.3%
Cc1cc(C)c(Cc2c(C)nc3c(C(=O)NCc4ccco4)cnn3c2C)c(C)c1,-4.8%,2.91µM*,20.6µM*,-0.7%
O=C(c1[nH]c2ccccc2c1Sc1ccc(Cl)cc1)N1CCCCC1,·,i,i,·
CSc1nc2ccc(S(=O)(=O)N3CCCCC3)cc2s1,2.4%,?,?,4.8%
Nc1nc(=S)c2[nH]cnc2[nH]1,1.3µM*,0.731µM*,1.03µM*,2.31µM*
Cc1cc(NC(=O)Cc2csc(-c3ccccc3)n2)ccc1Br,4.5%,18.4µM*,?,0.2%
NNC(=O)c1ccc(COc2ccc([N+](=O)[O-])cc2)o1,2.8%,i,i,0.8%
O=C(NCc1ccc2c(c1)OCO2)c1nc(S(=O)(=O)Cc2ccccc2)ncc1Cl,16.4µM*,?,20.6µM*,16.4µM*
COc1ccc(-c2nc3n(n2)C(c2ccccc2OC)C(C(=O)Nc2cccnc2)=C(C)N3)cc1 (stereo unspecified),·,i,i,·
CCCCn1c2nc3ccccc3nc2c2c(=O)n(CCC(C)C)cnc21,5.6%,i,i,-2.1%
COC(=O)c1sccc1NC(=O)CSc1ccccc1N,-3.5%,i,i,-6.3%
COCCNC(=O)C1CC(c2cccc(OC)c2)=NO1 (stereo unspecified),1.1%,i,i,1.4%
CN1C(=O)C(O)(CC(=O)c2ccccn2)c2cc(Br)ccc21 (stereo unspecified),-21.0%,7.31µM*,?,?
CC(C)NC(=O)C1C(c2ccccc2)=Nc2ccccc2N1C(=O)c1cc(Cl)cc(Cl)c1 (stereo unspecified),16.4µM*,?,i,16.4µM*
COc1ccc(CCNC(=O)c2ccc3nc(Cc4ccccc4)oc3c2)cc1OC,·,i,i,·
Cc1ccc(S(=O)(=O)N2CCN(C(=O)C3COc4ccccc4O3)CC2)cc1C (stereo unspecified),-0.1%,9.2µM*,i,-2.4%
COc1cccc2c1ncc1c(-c3ccc(C)cc3)nn(-c3ccc(F)cc3)c12,·,i,i,·
C=Cc1ccc(COc2ccc3oc(-c4ccccc4)c(C(=O)OCC)c3c2)cc1,·,i,i,·
Cc1nn(-c2nc3ccccc3[nH]2)c(=O)c2ccccc12,1.46µM*,5.8µM*,1.3µM*,1.46µM*
CCOc1ccc(-c2nnn(CC(=O)NCc3ccco3)n2)cc1OCC,7.9%,i,i,12.4%
Cn1cc(-c2cc3n(n2)CCC(=O)N3CC(=O)NCc2ccccc2)c2ccccc21,·,i,i,·
SMILES,HT1080 IDH1KD tx,KB-V1 cytotox,KB-3-1 tox,HT1080-NT tox
Cc1ccc(C(=O)N2CC(=O)Nc3ccc(F)cc3C2c2ccccc2)cc1[N+](=O)[O-] (stereo unspecified),-21.2%,14.6µM*,i,-14.2%
COc1ccc(C(CNC(=O)c2cc3c(s2)CCC(C)C3)N2CCCC2)cc1 (stereo unspecified),?,i,20.6µM*,?
Cc1ccc(O)c(/C=N/NC(=O)CN2CCCC2)c1,?,?,i,-28.7%
CCOc1ccc(S(=O)(=O)Nc2ccc(F)cc2)c(C)c1C,10µM*,i,i,5.8%[9.24 µM]
COc1cccc(CNC(=O)CN2C(=O)CSc3ccc(S(=O)(=O)N(C)C)cc32)c1,·,i,i,·
Cc1ccc(C(=O)c2cc([N+](=O)[O-])ccc2N2CC(C)OC(C)C2)cc1 (stereo unspecified),?,?,i,18.4µM*
Cc1ccc(NC(=O)CN2C(=O)c3ccccc3Sc3ncccc32)c(C)c1,·,i,i,·
Cn1nnc2c(N3CCN(c4ccc(F)cc4)CC3)ncnc21,·,i,i,·
COC(=O)c1ccc(Cn2nc(-c3cc(C)ccc3C)ccc2=O)cc1,-3.1%,i,i,?
O=C(NCCO)c1cccc(-c2cnc3c(Nc4cccc(OC(F)(F)C(F)F)c4)nccn23)c1,?,i,i,?
COc1ccc(-n2nc(C(=O)Nc3cc(C)ccn3)c3c4ccccc4n(C)c3c2=O)cc1Cl,·,?,i,·
O=C(Nc1ccc(F)c(Cl)c1)C1Cc2c(-c3ccco3)ccnc2O1 (stereo unspecified),-19.1%,20.6µM*,?,-18.0%
COC(=O)c1cc2c(n1S(=O)(=O)c1ccc(C)cc1)C(=O)C(=O)c1[nH]cc(C(=O)OCc3ccccc3)c1-2,3.66µM*,7.31µM*,3.26µM*,9.2µM*
Cc1cccc(-n2c(CNC(=O)c3cccc(F)c3)nnc2SCC(=O)Nc2ccccc2F)c1,·,i,i,·
O=C1C2C3c4ccccc4C(c4ccccc43)[C@@H]2C(=O)N1c1nc(-c2ccccc2)cs1 (stereo partly specified),28.5%,20.6µM*,i,19.9%
Cc1noc(NS(=O)(=O)c2ccc(N/C=C\C(=O)c3ccc(Br)cc3)cc2)c1C,2.5%,i,i,-11.2%
Cc1ccc(S(=O)(=O)/N=C2\C=C(Nc3cccc(C(=O)O)c3)C(=O)c3ccccc32)c(C)c1,6.51µM*,i,?,10.3µM*
COc1ccccc1N1CCc2c(C)nc3c(OC)cccc3c21,?,20.6µM*,?,?
Cc1ccc2nc(Cl)c3cc(C(=O)NC4CCC(C)CC4)sc3c2c1 (stereo unspecified),·,i,i,·
COc1ccc(-c2nc(C)c(CCNC(=O)c3cccs3)s2)cc1,·,8.2µM*,i,·
Cc1ccc2c(c1)S/C(=C\c1cccc[n+]1C)N2CCO,16.4µM*,?,?,-3.4%
NCCc1c(C(=O)O)[nH]c2ccc([N+](=O)[O-])cc12,25.5%,10.3µM*,?,1.7%
COc1ccc(-c2c(C)nn(-c3ccccc3)c2N)cc1,?,i,i,1.2%
CCOC(=O)C1=C(N)Oc2cc(O)ccc2C1c1cccc(Cl)c1 (stereo unspecified),7.31µM*,?,?,9.2µM*
COc1cccc(C(=O)NN/C(C)=C/C(=O)C(F)(F)C(F)(F)C(F)(F)F)c1,14.6µM*,i,?,?
COc1ccc(S[C@@H](CCN2CC[C@H](C)CCC2=O)c2ccccc2)cc1,-9.1%,?,i,-23.9%
COc1ccc(-c2cnn3c4c(c(C)nc23)CCN4C(C)C)cc1OC,22.5%,2.06µM*,i,3.5%
CC(C)c1ccc(NC(=O)CSc2nnc(-c3ccccc3)n2C)cc1,·,i,i,·
Cc1nnc(SCc2ccccc2Cl)c2cc3occc3n12,·,i,i,·
